ANO1 activ – activates or potentiates the mouse TMEM16A chloride channel | HEK293 TMEM16A/YFP-H148Q/I152L, iodide quench fluorescence; hits give low values | B-score at 10 µM | 340,000 tested, 0.3% active;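 active = fluorescence-ratio B-score plate-corrected deviation score at least 3 library SD below zero, with starting fluorescence score within 5 deviations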;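 also: channel opened by trigger with iodide after compound preincubation; score built on the fluorescence ratio of max minus min over baseline; more negative score means more quench and so TMEM16A activation or potentiation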
CHT PAM – allosteric activators of human choline transporter CHT. 310,000 tested, 0.49% active. Q9GZV3. B-score at 10 µM. CHT-expressing cells, membrane potential dye, choline EC20; hits give high values; LV-AA mutant CHT in HEK293 cells;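 active = initial fluorescence not abnormally high and integrated response B-score, plate-corrected, over 3 SD above library mean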
Target sequence (Q9GZV3 whole entry, looked up): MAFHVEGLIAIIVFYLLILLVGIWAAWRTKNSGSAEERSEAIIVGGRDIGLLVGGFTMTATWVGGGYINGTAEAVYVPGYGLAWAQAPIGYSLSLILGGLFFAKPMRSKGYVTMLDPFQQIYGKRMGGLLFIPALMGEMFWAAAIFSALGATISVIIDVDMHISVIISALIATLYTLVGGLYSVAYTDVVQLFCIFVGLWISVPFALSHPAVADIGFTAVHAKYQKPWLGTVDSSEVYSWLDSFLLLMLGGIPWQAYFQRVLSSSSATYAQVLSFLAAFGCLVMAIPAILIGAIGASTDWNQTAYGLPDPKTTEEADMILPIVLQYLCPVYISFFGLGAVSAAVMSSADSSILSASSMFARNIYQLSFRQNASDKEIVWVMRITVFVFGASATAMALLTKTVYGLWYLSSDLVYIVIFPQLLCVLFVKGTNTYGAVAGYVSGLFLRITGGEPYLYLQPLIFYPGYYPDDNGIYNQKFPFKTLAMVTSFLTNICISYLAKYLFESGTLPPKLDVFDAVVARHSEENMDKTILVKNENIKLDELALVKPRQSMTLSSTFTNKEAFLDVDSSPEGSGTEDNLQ
CHT block – human CHT choline transport inhibition; B-score at 10 µM; CHT-expressing cells, membrane potential dye, choline response; hits give low values; 310,000 tested, 0.86% active;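 active = B-score over 3 SD under the library average, and starting fluorescence ratio not unusually high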;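 also: choline stimulus applied at its EC90 after an EC20 pre-addition; B-score computed on integrated fluorescence ratio after choline addition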
ANO1 block – mouse TMEM16A channel inhibition, primary screen | normalized B-score (activity score, 25-100; higher = stronger inhibition) at 10 µM | HEK293 TMEM16A/YFP iodide influx fluorescence, ionomycin | 310,000 tested, 1.2% active;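 active = ratio plate-corrected score three or more library SD toward inhibition, starting fluorescence score within five deviations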;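 also: score derived from kinetic fluorescence span divided by baseline fluorescence per well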
CHT activ conf – confirmation of human choline transporter (CHT) activators; activation, % at 10 µM; 2,500 tested, 91% active; CHT-expressing cells, membrane potential dye fluorescence (FDSS); % of choline EC20–EC90 response window; HEK293 expressing CHT LV-AA mutant; choline added at its EC20; shares compounds with CHT PAM;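 active = primary screen active, with duplicate mean activation above negative control mean plus 3 SD, cut at about 11% in these data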
HEK293 MP dye – CHT activator counter-screen hit in parental HEK293 cells | shares compounds with CHT PAM | membrane potential dye fluorescence (FDSS); measured after EC20 choline addition | ratio readout change at 10 µM, hits read low | 2,500 tested, 62% active | AID 623908;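 active = duplicate-averaged ratio beyond 3 SD from buffer wells, up or down, though filed actives are nearly all decreases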
* hit, by the source's call; ! = a repeat was not active. This is a sample that favours compounds with a hit; in the whole collection about 2.4% have one here.

Screening Cc1ccc(NC(=S)N2CCC(C(N)=O)(N3CCCCC3)CC2)c(C)c1 returned ANO1 activ inactive, CHT PAM inactive, CHT block inactive and ANO1 block inactive.
For NC(=O)c1ccsc1NC(=O)COC(=O)Cc1c[nH]c2ccccc12 the results were ANO1 activ inactive, CHT PAM inactive, CHT block inactive and ANO1 block inactive.
Screening NNC(=O)c1ccc(-c2cccc([N+](=O)[O-])c2)o1 returned ANO1 activ inactive, CHT PAM inactive, CHT block inactive, ANO1 block inactive, CHT activ conf 14.6* and HEK293 MP dye -22.7*.
Screening Cn1c(C(=O)NCCCN2CCc3ccccc3C2)cc2c(=O)n(C)c3ccccc3c21 returned ANO1 activ inactive, CHT PAM inactive, CHT block inactive, ANO1 block inactive, CHT activ conf 25.5* and HEK293 MP dye -26.6*.
Screening COc1ccc(C(=O)CSc2nc(C)cc(C)n2)cc1C returned ANO1 activ inactive, CHT PAM inactive, CHT block inactive and ANO1 block inactive.
For CN1CCc2c(sc3nc(SCC(N)=O)n(-c4ccc(Cl)cc4)c(=O)c23)C1 the results were ANO1 activ inactive, CHT PAM 6.85*, CHT block inactive, ANO1 block inactive, CHT activ conf 46.4* and HEK293 MP dye -34.4*.
`CCOC(=O)c1cnc2c(CC)cccc2c1NCCCN1CCOCC1` gave ANO1 activ inactive, CHT PAM inactive, CHT block inactive and ANO1 block inactive.
`CCn1cc(S(=O)(=O)c2ccc(C)cc2)c(=O)c2cc(F)c(N3CCN(C)CC3)cc21` gave ANO1 activ inactive, CHT PAM inactive, CHT block inactive, ANO1 block inactive, CHT activ conf 48.8* and HEK293 MP dye -49*.
Screening CC(Sc1ccc(Cl)cc1)C(=O)Nc1ccccc1-c1ccccc1 (stereo unspecified) returned ANO1 activ inactive, CHT PAM 6.98*, CHT block inactive, ANO1 block inactive, CHT activ conf 34.6* and HEK293 MP dye inactive.
For COc1ccc(C2=CSC3=NCCN23)cc1Br the results were ANO1 activ inactive, CHT PAM 6.56*, CHT block inactive, ANO1 block inactive, CHT activ conf 29.4* and HEK293 MP dye -47*.
Screening CCCCCn1c2c(c(=N)c3ccccc31)CCC2 returned ANO1 activ inactive, CHT PAM 6.7*, CHT block inactive, ANO1 block inactive, CHT activ conf 40.7* and HEK293 MP dye -64.7*.
`COc1ccccc1NC(=O)C1CC(C(C)C)OC1=O` (stereo unspecified) gave ANO1 activ inactive, CHT PAM inactive, CHT block inactive and ANO1 block inactive.
Screening CCOC(=O)CSc1ccc2nnc(-c3ccncc3)n2n1 returned ANO1 activ inactive, CHT PAM inactive, CHT block inactive, ANO1 block inactive, CHT activ conf 12.1* and HEK293 MP dye -33.1*.
`COc1ccc(C(=O)OCC(N)=O)cc1[N+](=O)[O-]` gave ANO1 activ inactive, CHT PAM inactive, CHT block inactive and ANO1 block inactive.
For CCOC(=O)C1(CCOc2ccccc2)CCN(Cc2ccc3nonc3c2)CC1 the results were ANO1 activ inactive, CHT PAM 6.41*, CHT block inactive, ANO1 block inactive, CHT activ conf 6.3 and HEK293 MP dye inactive.
For Cc1c(CCOC(=O)c2cc([N+](=O)[O-])cc([N+](=O)[O-])c2)sc[n+]1CCCCS(=O)(=O)[O-] the results were ANO1 activ inactive, CHT PAM inactive, CHT block inactive, ANO1 block inactive, CHT activ conf 12.3* and HEK293 MP dye -20.7*.
`CCN1CCN(C(=O)c2cc(-c3cccnc3)nc3ccc(Br)cc23)CC1` gave ANO1 activ inactive, CHT PAM 6.59*, CHT block inactive, ANO1 block inactive, CHT activ conf 54.4* and HEK293 MP dye -44.1*.
For COC(=O)C(CCCN1C(=O)c2ccccc2C1=O)(NC(C)=O)c1nn[nH]n1 (stereo unspecified) the results were ANO1 activ inactive, CHT PAM inactive, CHT block inactive and ANO1 block inactive.
Screening CCOC(=O)c1cc2c(=O)n3ccccc3nc2n(Cc2ccco2)c1=NC(=O)c1ccc(OC)cc1OC returned ANO1 activ inactive, CHT PAM inactive, CHT block inactive, ANO1 block inactive, CHT activ conf 20.9* and HEK293 MP dye -25.5*.
`Cc1ccccc1Nc1c(-c2ccc(N3CCOCC3)cc2)nc2cnccn12` gave ANO1 activ inactive, CHT PAM 9.39*, CHT block inactive, ANO1 block inactive, CHT activ conf 29.1* and HEK293 MP dye -54.8*.
Screening Cc1cccn2c(=O)c(C=O)c(N3CCN(C)CC3)nc12 returned ANO1 activ inactive, CHT PAM 7.07*, CHT block inactive, ANO1 block inactive, CHT activ conf 70.7* and HEK293 MP dye -65.9*.
COCCNc1nc(-c2ccccc2)nc2ccccc12 was read as ANO1 activ inactive, CHT PAM inactive, CHT block inactive, ANO1 block inactive, CHT activ conf 31.1* and HEK293 MP dye -35.9*.
Screening Cc1cc(C(C)(C)C)nc2[nH]n(-c3ccccc3)c(=O)c12 returned ANO1 activ inactive, CHT PAM inactive, CHT block inactive and ANO1 block inactive.
For COc1ccc(-n2c(COc3cccc4ccccc34)nnc2SCC#N)cc1 the results were CHT PAM inactive, CHT block inactive and ANO1 block inactive.
Screening CCOC(=O)C1CCN(S(=O)(=O)c2ccc(-c3ccccn3)s2)CC1 returned ANO1 activ inactive, CHT PAM inactive, CHT block inactive and ANO1 block inactive.
O=C(COC(=O)/C=C/c1ccc([N+](=O)[O-])cc1)NCc1ccc2c(c1)OCO2 was read as ANO1 activ inactive, CHT PAM inactive, CHT block inactive and ANO1 block inactive.
COc1cc(/C=N/NC(N)=S)ccc1OCC(=O)N1CCOCC1 was read as ANO1 activ inactive, CHT PAM inactive, CHT block inactive and ANO1 block inactive.
Cc1ccc(-c2cn(-c3ccccc3)c3[n+]2CCCS3)cc1 was read as ANO1 activ inactive, CHT PAM 6.64*!, CHT block inactive, ANO1 block inactive, CHT activ conf 50.0* and HEK293 MP dye -22.9*.
`CN(CC(=O)Nc1cccc(F)c1)C(=O)c1cc([N+](=O)[O-])ccc1N1CCCCC1` gave ANO1 activ inactive, CHT PAM inactive, CHT block inactive, ANO1 block inactive, CHT activ conf 17.4* and HEK293 MP dye inactive.

Assay outcomes from PubChem BioAssay.
